Our source for the Potency, outcome and activity change, positive = activation values is PubChem BioAssay (Tox21).

Unmarked numbers belong to inactive results. Records with an inconclusive call do not appear. Calls of active or inactive are those of the source. Unless noted, the call rests on the fitted dose curve; in most records, active means well fitted curve in the direction sought with a large enough effect in the repeat runs; inconclusive means weak or mixed curves; inactive means no such curve, though single readings can be large; an effect the other way counts as inactive or inconclusive.

Experiment [1] can be described thus: qHTS assay to identify small molecule agonists of the hypoxia (HIF-1) signaling pathway - cell viability counter screen (AID 1224844; calls by dose curve; further: nearly all actives have a fitted effect of over 50% in size). In a few lines:
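In this counter screen, HRE-bla ME-180 cell viability after 17 hrs of compound exposure at 37C was read by CellTiter-Glo luminescence, multiplexed with the beta-lactamase reporter measurement.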
In general terms: In qHTS, concentration-response curves come from the screen itself.

The nature of experiment [2]: qHTS assay to identify small molecule agonists of H2AX (AID 1224845; active means well fitted activation curve with a large enough effect in the signal ratio in the repeat runs, not every such curve was filed as active; the % refers to the signal ratio). In a few lines: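 Wild-type CHO-K1 cells plated overnight, then exposed 3 hr at 37C to compounds at 15 concentrations (0.76% DMSO). Lysed, then HTRF anti-pH2AX(S139)-cryptate/anti-H2AX-d2 detection after 24 hr at room temperature; emissions 665 and 620 nm.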
The nature of experiment [3]: qHTS assay to identify small molecule agonists of the hypoxia (HIF-1) signaling pathway (AID 1224846; active means well fitted activation curve with a large enough effect in the signal ratio in the repeat runs, not every such curve was filed as active; the % refers to the signal ratio). The essentials:
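ME-180 HRE-bla reporter cells; compounds in DMSO, 17 h at 37C; read-out beta-lactamase via CCF4-AM FRET.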

Experiment [4] is described as follows: qHTS assay to identify small molecule agonists of H2AX - cell viability counter screen (AID 1224847; calls by dose curve; further: top concentration of the series differs between compounds; nearly all actives have a fitted effect of over 30% in size). In a few lines:
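Read-out: CellTiter-Glo luminescence, 30 min RT. Cells: wild-type CHO-K1, 1000/well, 10% FBS, plated overnight at 37C. Treatment: 15 concentrations, 3 hr, 37C, 0.76% DMSO.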

Experiment [5] is described as follows: qHTS RealTime-Glo MT Cell Viability Assay in HepG2 cells - 24 hour (AID 1224867). Further: nearly all actives have a fitted effect of over 50% in size. In a few lines: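 HepG2 cells were seeded at 600 cells/well together with NanoLuc luciferase and a cell-permeant prosubstrate, preincubated 5 h at 37 C/5% CO2, then pin-dosed with compounds in DMSO. Nonlytic luminescence from viable cells was read at each time point.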
Experiment [6] in a line: qHTS RealTime-Glo MT Cell Viability Assay in HEK293 cells - 32 hour (AID 1224868). Further: top concentration of the series differs between compounds; nearly all actives have a fitted effect of over 50% in size. In a few lines: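 HEK293 cells were seeded at 600 cells/well together with NanoLuc luciferase and cell-permeant prosubstrate, preincubated 5 h at 37 C/5% CO2, then given compound in DMSO by pintool. Luminescence from viable-cell prosubstrate reduction was read repeatedly over 40 h.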
Experiment [7] in a line: A CellTox Green Cytotoxicity Assay to monitor cytotoxicity in HEK293 cells - 0 hour (AID 1224869). Further: nearly all actives have a fitted effect of over 50% in size. The essentials:
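Real-time, in one plate: 600 HEK293 cells/well with dead-cell DNA dye, pinned compound after 5 h, 37 C incubation over 40 h; viable cells give no appreciable fluorescence.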

A short description of experiment [8]: qHTS assay to identify small molecule antagonists of the estrogen related receptor (ERR) signaling pathway from Tox21 library (AID 1224848). Further: nearly all actives have a fitted effect of over 50% in size. Further: potency means the concentration at half of the fitted maximal effect. In a few lines: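 Tox21 10K compounds in DMSO tested for ERR pathway antagonism in NTP's ERR cell line; 18 h, 37 C exposure; ONE-Glo luminescence.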
Experiment [9] can be described thus: qHTS assay to identify small molecule agonists of the estrogen related receptor (ERR) signaling pathway from Tox21 library (AID 1224849; calls by dose curve; further: nearly all actives have a fitted effect of over 15% in size). As to conditions: ERR reporter cell line, ONE-Glo luciferase, 18 h; at 92.4 µM (top of the series) unless noted. In a few lines:
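Luciferase activity in ERR pathway reporter cells served as the agonist readout; exposure lasted 18 h at 37 C, with ONE-Glo detection after 30 min at room temperature.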

Experiment [10] in a line: qHTS RealTime-Glo MT Cell Viability Assay in HepG2 cells - 40 hour (AID 1224870). Further: nearly all actives have a fitted effect of over 50% in size. In a few lines: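 HepG2 cells mixed with RealTime-Glo MT reagents (NanoLuc plus cell-permeant prosubstrate) were seeded at 600 cells/well, incubated 5 h at 37 C/5% CO2, then pinned with compounds in DMSO; nonlytic luminescence tracked viability during 40 h treatment.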
On the % scale 0 is the no-effect control and ±100 the full control effect.

Take `O=C(NC(=O)c1c(F)cccc1F)Nc1cc(Cl)c(F)c(Cl)c1F`: the Potency result in experiment [1], in [4], in experiment [5] and in [6] was “inactive” throughout. Besides, the compound was classed as inactive in experiment [2], in [3] and in experiment [7].
For the compound `O=C(Cl)c1ccccc1`, the Potency result in [1], in experiment [4], in experiment [8], in experiment [5] and in experiment [10] was “inactive” each time. Besides, the compound was classed as inactive in [2], in experiment [3] and in [7]. Besides, in [9], the activity change, positive = activation is 7.58%.
Turning to `Oc1ccc(Cc2ccc(O)cc2)cc1`, the Potency result in experiment [1], in experiment [4], in experiment [8], in [5] and in experiment [10] was “inactive” throughout. The result in experiment [2], in experiment [3] and in [7] was inactive. In addition, the activity change, positive = activation in experiment [9] is 5.91%.
In the case of `C=CC1(C)OC(=O)N(c2cc(Cl)cc(Cl)c2)C1=O` (configuration not stated), the Potency entry in [1], in [4], in experiment [5] and in [6] was “inactive” each time. Moreover, the call in [2], in experiment [3] and in experiment [7] was inactive.
Turning to `C#CCOC(=O)/C=C(C)/C=C/CC(C)CCCC(C)C` (configuration not stated), the Potency result in experiment [1], in experiment [4], in experiment [8], in experiment [5] and in experiment [10] was “inactive” throughout. Also, the compound was called inactive in experiment [2], in experiment [3] and in experiment [7]. For the same compound, the activity change, positive = activation in [9] was 0.281%.
On to `COc1cccc(C=O)c1`, for which the Potency entry in [1], in experiment [4], in [8], in experiment [5] and in experiment [10] was “inactive” throughout. Moreover, the result in [2], in [3] and in [7] was inactive. Besides, the activity change, positive = activation in experiment [9] was 0.51%.
Regarding `BrCCc1ccccc1`, the Potency entry in experiment [1], in experiment [4], in experiment [8], in [6] and in experiment [10] was “inactive” each time. In addition, the compound was called inactive in experiment [2], in [3] and in experiment [7]. The activity change, positive = activation in experiment [9] was 0.561%.
`COC[C@@H](NC(C)=O)C(=O)NCc1ccccc1`: the Potency entry in experiment [1], in experiment [4], in [8], in [5] and in [10] was “inactive” throughout. Moreover, the result in experiment [2] and in experiment [3] was inactive. Moreover, the activity change, positive = activation in experiment [9] is 4.5% [at 42.5 µM].
Turning to `c1ccc2c(c1)CCNC2`, the Potency entry in experiment [1], in experiment [4] and in experiment [8] was “inactive” throughout. Also, the outcome in experiment [2], in [3] and in [7] was inactive. The activity change, positive = activation in [9] is -19.6%.
For `Cc1ccc(S(=O)(=O)N[C@@H](CCCCN)C(=O)CCl)cc1`, the Potency entry in experiment [1], in [4], in experiment [8], in experiment [5] and in experiment [10] was “inactive” in each case. Further, the result in experiment [2] and in [3] was inactive. Also, the activity change, positive = activation in experiment [9] was 0.318% [at 42.5 µM].
As for `C[C@H](CN1CCOCC1)C(C(=O)N1CCCC1)(c1ccccc1)c1ccccc1`, the Potency result in experiment [1], in experiment [4] and in [5] was “inactive” each time. Besides, the result in experiment [2], in experiment [3] and in experiment [7] was inactive. In experiment [8], the Potency is 66.3 µM (active). The activity change, positive = activation in experiment [9] is -33.1%.
Turning to `CNC(=O)Oc1cc(C)c(N(C)C)c(C)c1`, the Potency entry in [1], in experiment [4], in experiment [8], in [5] and in [10] was “inactive” each time. Besides, the outcome in experiment [2], in experiment [3] and in experiment [7] was inactive. For the same compound, the activity change, positive = activation in experiment [9] was 4.59%.
For `CC[C@@H](CO)NC(=O)[C@@H]1C=C2c3cccc4c3c(cn4C)C[C@H]2N(C)C1`, the Potency entry in [1], in experiment [4], in experiment [8], in experiment [6] and in experiment [10] was “inactive” throughout. Also, the compound was called inactive in [2], in experiment [3] and in [7]. In addition, in [9], the activity change, positive = activation was 0.637% [at 42.5 µM].
`CN(C)C1CCCCC1`: the Potency entry in [1], in experiment [4], in experiment [8] and in [10] was “inactive” throughout. For the same compound, the compound was classed as inactive in experiment [2] and in experiment [3].
Take `CCN(CC)C1CCCCC1`: the Potency entry in experiment [1], in [4], in [8], in experiment [6] and in experiment [10] was “inactive” throughout. For the same compound, the result in [2] and in experiment [3] was inactive. Also, the activity change, positive = activation in experiment [9] was 0.2%.
For the compound `CCOC(=O)N(C)N=O`, the Potency entry in experiment [1], in experiment [4], in experiment [8] and in experiment [5] was “inactive” in each case. In addition, the compound was classed as inactive in [2], in experiment [3] and in [7]. In addition, the activity change, positive = activation in experiment [9] was -2.98%.
Take `CC(=O)CN(CC(C)=O)N=O`: the Potency result in [1], in experiment [4], in [8], in experiment [5] and in [10] was “inactive” throughout. Moreover, the compound was classed as inactive in experiment [2], in experiment [3] and in [7]. The activity change, positive = activation in [9] was -3.56%.
As for `C=C1C[C@@H]2[C@H](CC[C@]3(C)C(=O)CC[C@@H]23)[C@@]2(C)C=CC(=O)C=C12`, the Potency entry in [1], in experiment [4], in experiment [5] and in experiment [10] was “inactive” each time. The compound was classed as inactive in experiment [2], in [3] and in experiment [7]. Moreover, the activity change, positive = activation in experiment [9] is -24.3% [at 42.5 µM].
As to `CCN(CCO)CCn1c(Cc2ccccc2)nc2c1c(=O)n(C)c(=O)n2C`, the Potency result in experiment [1], in experiment [4], in experiment [8] and in experiment [10] was “inactive” each time. In addition, the compound was called inactive in [2], in experiment [3] and in [7]. In experiment [9], the activity change, positive = activation is -1.48% [at 42.5 µM].
Consider `CCC1(c2ccccc2)CCC(=O)NC1=O` (configuration not stated), for which the Potency entry in experiment [1], in experiment [4], in experiment [5], in experiment [6] and in experiment [10] was “inactive” in each case. Besides, the result in [2], in experiment [3] and in experiment [7] was inactive.
With `CC(Cc1ccccc1)NCCCCl` (configuration not stated), the Potency result in experiment [1], in experiment [4], in [5], in experiment [6] and in experiment [10] was “inactive” each time. For the same compound, the compound was classed as inactive in [2], in experiment [3] and in experiment [7].
`CCN(CCO)CCO`: the Potency result in experiment [1], in experiment [4], in [5], in [6] and in [10] was “inactive” throughout. Also, the result in experiment [2], in [3] and in experiment [7] was inactive.
On to `CC(C)(C)C(=O)Cl`, for which the Potency result in experiment [1], in experiment [4], in experiment [5], in experiment [6] and in experiment [10] was “inactive” throughout. Also, the compound was called inactive in experiment [2], in experiment [3] and in experiment [7].
For the compound `Cc1cc(OC(=O)N(C)C)nn1C(=O)N(C)C`, the Potency entry in experiment [1], in experiment [4], in experiment [5], in [6] and in experiment [10] was “inactive” each time. The compound was classed as inactive in [2], in experiment [3] and in [7].
As to `CCN[C@@H](C)Cc1cccc(C(F)(F)F)c1`, the Potency result in experiment [1], in experiment [4], in experiment [5], in experiment [6] and in experiment [10] was “inactive” each time. Moreover, the outcome in experiment [2] and in experiment [3] was inactive.
Regarding `O=C/C=C/c1ccco1`, the Potency result in experiment [1], in experiment [4], in [5], in experiment [6] and in [10] was “inactive” in each case. Also, the result in experiment [2] and in experiment [3] was inactive.
Turning to `O=C(O)C(Cl)Br` (configuration not stated), the Potency entry in experiment [1], in [4], in experiment [5] and in experiment [10] was “inactive” in each case. Besides, the result in experiment [2], in experiment [3] and in experiment [7] was inactive.
With `ClCCN1CCCC1`, the Potency result in experiment [1], in experiment [4], in [5], in [6] and in experiment [10] was “inactive” each time. Further, the call in [2], in experiment [3] and in experiment [7] was inactive.
With `C[N+]1(C)CCCCC1`, the Potency entry in [1], in experiment [4], in experiment [5], in experiment [6] and in experiment [10] was “inactive” throughout. Also, the compound was called inactive in experiment [2], in experiment [3] and in experiment [7].
